# Assay results published in PubChem BioAssay (NCATS).
# Activity calls are given as the source filed them. The call rests on the fitted dose curve.
# Target: Tumor susceptibility gene 101 protein (Homo sapiens) (UniProt Q99816)
# Experiment: qHTS Validation Assay for Iinhibitors of HIV-1 Budding by Blocking the Interaction of PTAP/TSG101 (AID 485342); further: 0% is about no effect
# Conditions: TSG101-PTAP binding, fluorescence polarization, 4-point titration; series mostly up to 115 µM; fluorescence change: at the top concentration
# Summary of the method: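 Tsg101 binding domain (10 uM) with FITC-labeled PTAP peptide (50 nM) in HEPES pH 7.5 buffer, 20 min at r.t. with compounds. Binding measured by fluorescence polarization.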
# Chain of Tumor susceptibility gene 101 protein (Homo sapiens) (Q99816 whole entry, looked up): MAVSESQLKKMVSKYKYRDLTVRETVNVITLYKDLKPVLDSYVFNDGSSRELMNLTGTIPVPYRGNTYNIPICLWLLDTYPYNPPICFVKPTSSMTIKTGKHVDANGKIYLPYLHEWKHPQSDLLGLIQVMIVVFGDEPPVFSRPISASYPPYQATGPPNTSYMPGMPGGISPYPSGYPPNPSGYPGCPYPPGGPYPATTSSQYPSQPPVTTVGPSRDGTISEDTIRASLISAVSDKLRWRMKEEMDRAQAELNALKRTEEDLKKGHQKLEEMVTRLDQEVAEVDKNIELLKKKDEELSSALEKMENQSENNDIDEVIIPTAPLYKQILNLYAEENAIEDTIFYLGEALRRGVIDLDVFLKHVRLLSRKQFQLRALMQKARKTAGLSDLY
row,SMILES,fluorescence change
1,CN1C[C@H](CNC(=O)OCc2ccccc2)C[C@@H]2c3cccc4c3c(cn4C)C[C@H]21,22.8% (inactive)
2,CC[C@@H](CO)NC(=O)[C@@H]1C=C2c3cccc4[nH]cc(c34)C[C@H]2N(C)C1,158% (inactive)
3,O=c1[nH]c2ccccc2n1C1CCN(CCCC(c2ccc(F)cc2)c2ccc(F)cc2)CC1,-21.9% (inactive)
4,Cc1ccc(S(=O)(=O)N[C@@H](CCCCN)C(=O)CCl)cc1,7.03% (inactive)
5,O=c1[nH]c2ccccc2n1CCCN1CCC(n2c(=O)[nH]c3cc(Cl)ccc32)CC1,3.88% (inactive)
6,Fc1ccc(C(OCCN2CCN(CCCc3ccccc3)CC2)c2ccc(F)cc2)cc1,-12.4% (inactive)
7,CC[C@@H](CO)NC(=O)[C@@H]1C=C2c3cccc4c3c(cn4C)C[C@H]2N(C)C1,17% (inactive)
8,C=C(C)[C@H]1Cc2c(ccc3c2O[C@@H]2COc4cc(OC)c(OC)cc4[C@@H]2C3=O)O1,-6.28% (inactive)
9,COC[C@H]1OC(=O)c2coc3c2[C@@]1(C)C1=C(C3=O)C2CCC(=O)[C@@]2(C)C[C@H]1OC(C)=O (some centres undefined),18.9% (inactive)
